Reference: the supplement of paper PMC7411054
Where a name gives a salt, the structure may show the parent alone.

Key:
Conditions in all cases: treatment time: 24 h
A549-ACTB-RAB5A [1] = test: lowest phenotypically active concentration; higher = less potent
Summary of the method: (§1)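 Two criteria together defined phenotypic activity: deviation and reproducibility. Deviation meant ≥3 of 4 wells beyond the 95th percentile of Euclidean distances in solvent control wells, and reproducibility meant a median replicate Pearson correlation above the 95th percentile of non-replicates. Wells had been treated for 24 h at 0.3, 1, 3 or 9 µM in fifteen gene-edited A549, HepG2 and WPMY1 reporter lines before live imaging.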

A549-GM130-SQSTM1 [2] = test: as above
Summary of the method: as §1

A549-TUBA1B-RELA [3] = test: as above
Summary of the method: as §1

WPMY1-ACTB-RAB5A [4] = test: as above
Summary of the method: as §1

WPMY1-CANX-COX4 [5] = test: as above
Summary of the method: as §1

A549-ACTB-RAB5A [6] = test: phenotypically active (imaging signature differs from DMSO and reproducible) at any of 0.3-9 uM (binary (1 = active, 0 = inactive)); higher = active
Summary of the method: as §1

A549-CANX-COX4 = test: as above
Summary of the method: as §1

A549-GM130-SQSTM1 [7] = test: as above
Summary of the method: as §1

A549-TP53BP1-CLTA = test: as above
Summary of the method: as §1

A549-TUBA1B-RELA [8] = test: as above
Summary of the method: as §1

HepG2-ACTB-RAB5A = test: as above
Summary of the method: as §1

HepG2-CANX-COX4 = test: as above
Summary of the method: as §1

HepG2-GM130-SQSTM1 = test: as above
Summary of the method: as §1

HepG2-TP53BP1-CLTA = test: as above
Summary of the method: as §1

HepG2-TUBA1B-RELA = test: as above
Summary of the method: as §1

WPMY1-ACTB-RAB5A [9] = test: as above
Summary of the method: as §1

WPMY1-CANX-COX4 [10] = test: as above
Summary of the method: as §1

WPMY1-GM130-SQSTM1 = test: as above
Summary of the method: as §1

WPMY1-TP53BP1-CLTA = test: as above
Summary of the method: as §1

WPMY1-TUBA1B-RELA = test: as above
Summary of the method: as §1

| Compound | lowest phenotypically active concentration (A549-ACTB-RAB5A [1]) | lowest phenotypically active concentration (A549-GM130-SQSTM1 [2]) | lowest phenotypically active concentration (A549-TUBA1B-RELA [3]) | lowest phenotypically active concentration (WPMY1-ACTB-RAB5A [4]) | lowest phenotypically active concentration (WPMY1-CANX-COX4 [5]) | phenotypically active (A549-ACTB-RAB5A [6]) | phenotypically active (A549-CANX-COX4) | phenotypically active (A549-GM130-SQSTM1 [7]) | phenotypically active (A549-TP53BP1-CLTA) | phenotypically active (A549-TUBA1B-RELA [8]) | phenotypically active (HepG2-ACTB-RAB5A) | phenotypically active (HepG2-CANX-COX4) | phenotypically active (HepG2-GM130-SQSTM1) | phenotypically active (HepG2-TP53BP1-CLTA) | phenotypically active (HepG2-TUBA1B-RELA) | phenotypically active (WPMY1-ACTB-RAB5A [9]) | phenotypically active (WPMY1-CANX-COX4 [10]) | phenotypically active (WPMY1-GM130-SQSTM1) | phenotypically active (WPMY1-TP53BP1-CLTA) | phenotypically active (WPMY1-TUBA1B-RELA) |
| --- | --- | --- | --- | --- | --- | --- | --- | --- | --- | --- | --- | --- | --- | --- | --- | --- | --- | --- | --- | --- |
| CN(C)CC(=O)Nc1ccc2[nH]c(=O)c3ccccc3c2c1 [PJ 34 hydrochloride] | 9 µM | 9 µM | 9 µM | 9 µM | 3 µM | 1 (active) | 1 (active) | 1 (active) | 0 (inactive) | 1 (active) | 1 (active) | 1 (active) | 1 (active) | 1 (active) | 1 (active) | 1 (active) | 1 (active) | 1 (active) | 0 (inactive) | 1 (active) |
| O=c1cc(-c2ccccc2)oc2c(O)c(O)ccc12 [7,8-Dihydroxyflavone] | 9 µM |  | 9 µM | 9 µM | 9 µM | 1 (active) | 1 (active) | 0 (inactive) | 0 (inactive) | 1 (active) | 1 (active) | 1 (active) | 1 (active) | 0 (inactive) | 0 (inactive) | 1 (active) | 1 (active) | 1 (active) | 0 (inactive) | 1 (active) |
| N#C/C(=C/c1ccc(O)c(O)c1)C(=O)NCCCCc1ccccc1 | 9 µM | 9 µM | 9 µM | 9 µM | 9 µM | 1 (active) | 1 (active) | 1 (active) | 0 (inactive) | 1 (active) | 1 (active) | 1 (active) | 1 (active) | 1 (active) | 0 (inactive) | 1 (active) | 1 (active) | 1 (active) | 1 (active) | 1 (active) |
| CCCCOc1c(C(=O)c2c(F)cc(C)cc2F)cnc2[nH]ncc12 | ≤ 0.3 µM | 1 µM | ≤ 0.3 µM | ≤ 0.3 µM | ≤ 0.3 µM | 1 (active) | 1 (active) | 1 (active) | 0 (inactive) | 1 (active) | 1 (active) | 0 (inactive) | 1 (active) | 1 (active) | 1 (active) | 1 (active) | 1 (active) | 0 (inactive) | 0 (inactive) | 1 (active) |
| CN1CCc2cccc3c2[C@H]1Cc1ccc(O)c(O)c1-3 [r(-)-apomorphine] | 9 µM | 9 µM | 9 µM | 9 µM | 9 µM | 1 (active) | 1 (active) | 1 (active) | 1 (active) | 1 (active) | 0 (inactive) | 0 (inactive) | 0 (inactive) | 0 (inactive) | 0 (inactive) | 1 (active) | 1 (active) | 1 (active) | 0 (inactive) | 1 (active) |
| C/C(=N/NC(=N)N)c1ccc(NC(=O)Nc2ccc(/C(C)=N/NC(=N)N)cc2)cc1 | 3 µM | 9 µM | 3 µM | 3 µM | 3 µM | 1 (active) | 1 (active) | 1 (active) | 0 (inactive) | 1 (active) | 1 (active) | 1 (active) | 1 (active) | 1 (active) | 1 (active) | 1 (active) | 1 (active) | 1 (active) | 0 (inactive) | 0 (inactive) |
| O=c1c(-c2ccc(O)cc2)coc2cc(O[C@@H]3O[C@H](CO)[C@@H](O)[C@H](O)[C@H]3O)cc(O)c12 [Genistin] | 9 µM |  | 9 µM | 9 µM | 9 µM | 1 (active) | 1 (active) | 0 (inactive) | 1 (active) | 1 (active) | 0 (inactive) | 0 (inactive) | 0 (inactive) | 0 (inactive) | 0 (inactive) | 1 (active) | 1 (active) | 0 (inactive) | 1 (active) | 0 (inactive) |
| COc1cc2ncnc(Nc3cccc(Br)c3)c2cc1OC | 3 µM | 9 µM | 3 µM |  | 9 µM | 1 (active) | 1 (active) | 1 (active) | 1 (active) | 1 (active) | 0 (inactive) | 0 (inactive) | 1 (active) | 1 (active) | 1 (active) | 0 (inactive) | 1 (active) | 1 (active) | 1 (active) | 0 (inactive) |
| O=C1/C(=C\c2ccncc2)CCC/C1=C\c1ccncc1 | 3 µM | 3 µM |  | 3 µM | 3 µM | 1 (active) | 1 (active) | 1 (active) | 0 (inactive) | 0 (inactive) | 1 (active) | 1 (active) | 1 (active) | 1 (active) | 1 (active) | 1 (active) | 1 (active) | 1 (active) | 1 (active) | 1 (active) |
| COc1ccc(-c2cnc(-c3cccc4c3-c3ccccc3C4=O)o2)cc1 | ≤ 0.3 µM | ≤ 0.3 µM | ≤ 0.3 µM | ≤ 0.3 µM | ≤ 0.3 µM | 1 (active) | 1 (active) | 1 (active) | 1 (active) | 1 (active) | 0 (inactive) | 0 (inactive) | 0 (inactive) | 0 (inactive) | 0 (inactive) | 1 (active) | 1 (active) | 1 (active) | 1 (active) | 1 (active) |
| CCn1c(=O)n([C@H]2CCCN(c3nccc(-c4cc5ccccc5o4)n3)C2)c2ccccc21 | 3 µM | 3 µM | 9 µM |  | 3 µM | 1 (active) | 1 (active) | 1 (active) | 1 (active) | 1 (active) | 0 (inactive) | 0 (inactive) | 0 (inactive) | 0 (inactive) | 0 (inactive) | 0 (inactive) | 1 (active) | 0 (inactive) | 0 (inactive) | 0 (inactive) |
| CC(C)n1c(/C=C/[C@@H](O)C[C@@H](O)CC(=O)O)c(-c2ccc(F)cc2)c2ccccc21 [fluvastatin] | 1 µM | 9 µM |  | 1 µM | 3 µM | 1 (active) | 1 (active) | 1 (active) | 1 (active) | 0 (inactive) | 1 (active) | 1 (active) | 1 (active) | 1 (active) | 1 (active) | 1 (active) | 1 (active) | 1 (active) | 1 (active) | 1 (active) |
| CC(C)c1cnn2c(NCc3ccccc3)cc(NCCCCCCN)nc12 [BS 181 dihydrochloride] | 9 µM |  | 9 µM |  | 9 µM | 1 (active) | 1 (active) | 0 (inactive) | 1 (active) | 1 (active) | 0 (inactive) | 0 (inactive) | 0 (inactive) | 0 (inactive) | 0 (inactive) | 0 (inactive) | 1 (active) | 0 (inactive) | 1 (active) | 1 (active) |
| COc1ccc(-c2cc(=O)c3c(O)cc(O)cc3o2)cc1O [Diosmetin] | 9 µM | 9 µM | 9 µM |  | 9 µM | 1 (active) | 1 (active) | 1 (active) | 0 (inactive) | 1 (active) | 0 (inactive) | 0 (inactive) | 0 (inactive) | 0 (inactive) | 1 (active) | 0 (inactive) | 1 (active) | 0 (inactive) | 1 (active) | 1 (active) |
| C[C@@H](Nc1ncnc2[nH]c(-c3ccc(O)cc3)cc12)c1ccccc1 [PKI 166 hydrochloride] | 3 µM | 3 µM | 3 µM | 9 µM | 3 µM | 1 (active) | 1 (active) | 1 (active) | 1 (active) | 1 (active) | 0 (inactive) | 1 (active) | 0 (inactive) | 1 (active) | 1 (active) | 1 (active) | 1 (active) | 1 (active) | 1 (active) | 1 (active) |
| COc1c(Cl)cc2c([nH]c3cnccc32)c1NC(=O)c1cccnc1C [ML 120B dihydrochloride] | 9 µM | 3 µM | 9 µM |  |  | 1 (active) | 1 (active) | 1 (active) | 0 (inactive) | 1 (active) | 1 (active) | 1 (active) | 0 (inactive) | 1 (active) | 0 (inactive) | 0 (inactive) | 0 (inactive) | 0 (inactive) | 0 (inactive) | 0 (inactive) |
| Cc1cc(F)c(Nc2ncnc3cc(OCc4ccccc4)ccc23)cc1O | 9 µM | 9 µM | 9 µM |  | 3 µM | 1 (active) | 1 (active) | 1 (active) | 0 (inactive) | 1 (active) | 0 (inactive) | 0 (inactive) | 0 (inactive) | 0 (inactive) | 0 (inactive) | 0 (inactive) | 1 (active) | 0 (inactive) | 0 (inactive) | 1 (active) |
| C=C1CC[C@@H]2[C@](C)(CO)[C@H](O)CC[C@@]2(C)[C@@H]1C/C=C1/C(=O)OC[C@H]1O [Andrographolide] | 9 µM | 3 µM | 9 µM |  |  | 1 (active) | 1 (active) | 1 (active) | 0 (inactive) | 1 (active) | 1 (active) | 1 (active) | 1 (active) | 1 (active) | 1 (active) | 0 (inactive) | 0 (inactive) | 1 (active) | 0 (inactive) | 1 (active) |
| c1cc(-c2cc(C3CCNCC3)[nH]n2)ccn1 | 9 µM | 3 µM | 9 µM | 9 µM | 9 µM | 1 (active) | 1 (active) | 1 (active) | 0 (inactive) | 1 (active) | 0 (inactive) | 1 (active) | 0 (inactive) | 0 (inactive) | 0 (inactive) | 1 (active) | 1 (active) | 0 (inactive) | 0 (inactive) | 0 (inactive) |
| Cc1cc2c(F)c(Oc3ncnn4cc(OC[C@@H](C)OC(=O)[C@H](C)N)c(C)c34)ccc2[nH]1 [brivanib-alaninate] | 9 µM | 9 µM |  | 3 µM | 3 µM | 1 (active) | 1 (active) | 1 (active) | 1 (active) | 0 (inactive) | 1 (active) | 1 (active) | 1 (active) | 1 (active) | 1 (active) | 1 (active) | 1 (active) | 1 (active) | 1 (active) | 1 (active) |
| C=C1C(=O)O[C@@H]2C=C(C)CCC=C(C)CC[C@@H]12 [Costunolide] | 9 µM |  |  | 9 µM |  | 1 (active) | 1 (active) | 0 (inactive) | 0 (inactive) | 0 (inactive) | 1 (active) | 1 (active) | 1 (active) | 1 (active) | 0 (inactive) | 1 (active) | 0 (inactive) | 1 (active) | 1 (active) | 1 (active) |
| COc1c(C=O)c(O)cc2c1C(=O)c1ccccc1C2=O [Damnacanthal] | 9 µM | 3 µM |  | 9 µM | 9 µM | 1 (active) | 0 (inactive) | 1 (active) | 1 (active) | 0 (inactive) | 1 (active) | 0 (inactive) | 1 (active) | 1 (active) | 0 (inactive) | 1 (active) | 1 (active) | 1 (active) | 1 (active) | 1 (active) |
